Structures are written as SMILES. Records with an inconclusive call do not appear. Where a call stands in place of a potency, no number is given. Unmarked numbers belong to inactive results. The source made the active and inactive calls. The call rests on the fitted dose curve.

Retinoic acid receptor RXR-alpha (Homo sapiens), sequence (P19793 whole entry, looked up): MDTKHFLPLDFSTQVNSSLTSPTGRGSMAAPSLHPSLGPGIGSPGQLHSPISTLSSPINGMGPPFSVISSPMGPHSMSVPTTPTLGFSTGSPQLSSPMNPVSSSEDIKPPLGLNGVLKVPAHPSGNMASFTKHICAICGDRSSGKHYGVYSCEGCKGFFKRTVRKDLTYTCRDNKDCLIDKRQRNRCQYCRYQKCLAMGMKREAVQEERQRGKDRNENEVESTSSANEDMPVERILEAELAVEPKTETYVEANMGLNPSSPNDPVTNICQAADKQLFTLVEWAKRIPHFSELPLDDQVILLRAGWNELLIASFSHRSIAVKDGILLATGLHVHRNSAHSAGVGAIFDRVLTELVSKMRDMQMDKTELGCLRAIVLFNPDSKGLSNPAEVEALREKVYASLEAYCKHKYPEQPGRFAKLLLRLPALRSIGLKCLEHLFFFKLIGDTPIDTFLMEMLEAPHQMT

This experiment deals with Retinoic acid receptor RXR-alpha (Homo sapiens) (UniProt P19793). The experiment is described as follows: qHTS assay to identify small molecule agonists of the RXR signaling pathway (AID 1159527). Further: nearly all actives have a fitted effect of over 35% in size. The note with it: HEK293T RXRa-UAS-bla, beta-lactamase ratio, 16 h; series mostly up to 76.8 µM. The source says:
U.S. Tox21 Program National Center for Advancing Translational Sciences [NCATS] NIH Chemical Genomics Center [NCGC] U.S. Environmental Protection Agency [EPA] National Institutes of Environmental Health Sciences [NIEHS] National Toxicology Program [NTP] U.S. Food and Drug Administration [FDA] Tox21 Assay Overview: The Retinoid X receptor (RXR), a nuclear hormone receptor expressed in liver, spleen, placenta, epidermis, central nervous system. These receptors are able to form homo and heterodimers with other nuclear receptors and due to this heterodimerizing ability, RXR functions as master regulators producing diverse physiological effects. Three subtypes of RXR exist; alpha, beta and gamma. Retinoid X receptor alpha (RXR-alpha) has potential roles in metabolic signaling pathways, skin alopecia, dermal cysts, cardiac development, insulin sensitization etc. Therefore screening environmental chemicals on RXR-alpha signaling can be used for the studies focused on such therapeutic applications. For quantification of RXR-alpha ligands signaling, GeneBLAzer RXR alpha-UAS-bla HEK 293T (Life Technologies, Carlsbad, CA) cells containing a beta-lactamase reporter-gene under control of Retinoid X receptor-alpha response element were used to screen Tox21 10K library.
Tox21 Assay Protocol Summary: RXR-alpha HEK 293T cells were dispensed at 2,000 cells/6 uL of assay medium containing 2% charcoal-stripped FBS using a Multidrop Combi (ThermoFisher Scientific, Waltham, MA) dispenser. The assay was performed in black wall/clear-bottom 1536-well plates (Greiner Bio-One North America Inc. Monroe, NC). 9-cis retinoic acid was used as a positive control in the agonist mode screen. After the assay plates were incubated at 37 C and 5% CO2 for 5 hr, 23 nL of compounds dissolved in DMSO, positive controls or DMSO only were transferred to the assay plate by a Pintool station (Kalypsys, San Diego, CA). The assay plates were incubated at 37 C and 5% CO2 for 16 hr. One uL of LiveBLAzer B/G FRET substrate (Life Technologies) was added using a Flying Reagent Dispenser (Aurora Discovery, San Diego, CA) and the plates were incubated at room temperature for 2 hr. Fluorescence intensity (405 nm excitation, 460/530 nm emission) was measured using an Envision plate reader (PerkinElmer, Shelton, CT).
With `C1CCC2(CCCCO2)OC1`, the Potency result was “inactive”.

Turning to `O=C1c2ccccc2C(=O)c2cc(O)ccc21`, the Potency result was “inactive”.

Consider `CNCC(O)c1ccc(O)c(O)c1` (stereo not given), for which the Potency result is “inactive”.

In the case of `NC(N)=NCCN1CCCCCCC1`, the activation is 1.89% [at 0.29 µM].

Take `CCCc1nn(C)c2c(=O)[nH]c(-c3cc(S(=O)(=O)N4CCN(C)CC4)ccc3OCC)nc12`: the Potency result was “inactive”.

As to `C=CC(=O)OCCCl`, the Potency result is “inactive”.

Take `CC12CCC(C(=O)C1=O)C2(C)C` (stereo not given): the Potency result is “inactive”.

On to `CCCC(C)C(=O)OCC` (stereo not given), for which the Potency entry was “inactive”.

For `CC(N)C12CC3CC(CC(C3)C1)C2` (stereo not given), the Potency entry was “inactive”.

On to `[O-][n+]1cccc(CO)c1`, for which the Potency entry is “inactive”.

Turning to `C=CN1CCCCCC1=O`, the Potency result is “inactive”.

Take `CC(C)(C)C(=O)Oc1ccc(S(=O)(=O)Nc2ccccc2C(=O)NCC(=O)O)cc1`: the Potency entry was “inactive”.

Turning to `C[C@@H]1C[C@H]2[C@@H]3C[C@H](F)C4=CC(=O)C(Cl)=C[C@]4(C)[C@@]3(F)[C@@H](O)C[C@]2(C)[C@@]1(O)C(=O)CO`, the Potency result was “inactive”.

With `CC1=NN(c2cccc(S(=O)(=O)O)c2)C(=O)C1`, the Potency result is “inactive”.

For `C=CCOCC(O)CO` (stereo not given), the Potency result is “inactive”.

`CCCCCCCCN1CCCC1=O`: the Potency entry was “inactive”.

In the case of `CN1CCC(=C2c3ccccc3CCc3cccnc32)CC1`, the Potency entry is “inactive”.

`c1ccc2sc(SN3CCOCC3)nc2c1`: the Potency entry is “inactive”.

For `COc1cc(C(=O)OC(COCCC(C)C)CN2CCOCC2)cc(OC)c1OC` (stereo not given), the Potency entry was “inactive”.

Regarding `NC(=O)N[C@@H](CCC(=O)O)C(=O)O`, the Potency result is “inactive”.

In the case of `CC(=O)N1C[C@H](O)C[C@H]1C(=O)O`, the Potency result is “inactive”.

`C[N+]1(C)CCCC(OC(=O)C(O)(c2ccccc2)c2ccccc2)C1` (stereo not given): the Potency result was “inactive”.

For the compound `C[C@H]1C[C@H]2[C@@H]3CCC4=CC(=O)C=C[C@]4(C)[C@H]3C(=O)C[C@]2(C)[C@@]1(O)C(=O)CO`, the Potency entry is “inactive”.

As to `CN(C)CCCCCCN(C)C`, the Potency result was “inactive”.

Regarding `CCCCCCC1CCC(=O)O1` (stereo not given), the Potency result was “inactive”.

Take `CCOc1ccccc1OCC`: the Potency entry was “inactive”.

Regarding `CC1=CC(=O)[C@H]2C[C@@H]1C2(C)C`, the Potency result is “inactive”.

As to `O=C(CO)[C@@H](O)[C@H](O)[C@H](O)CO`, the Potency result is “inactive”.

With `Cc1onc(-c2c(Cl)cccc2Cl)c1C(=O)Cl`, the Potency result is “inactive”.

In the case of `CCOC(=O)C(=O)CCCCCCl`, the Potency result is “inactive”.

Consider `COc1cc(C)nc(-n2nc(C)cc2OC)n1`, for which the Potency entry was “inactive”.

Turning to `C[N+]1(C)[C@@H]2CC(OC(=O)[C@H](CO)c3ccccc3)C[C@H]1[C@@H]1O[C@@H]12` (stereo not given in full), the Potency entry is “inactive”.

Consider `CCCn1cc[n+](C)c1C`, for which the Potency result was “inactive”.

Turning to `CCCCOCCOC(=O)COc1cc(Cl)c(Cl)cc1Cl`, the Potency entry was “inactive”.

`CC(C)NNC(=O)c1ccncc1`: the Potency result was “inactive”.

Take `CN(C)C(=O)Oc1cccc([N+](C)(C)C)c1`: the Potency result was “inactive”.

For `CC(CC=O)CC(C)(C)C` (stereo not given), the Potency result is “inactive”.

In the case of `CC(=O)Oc1cccc(C)c1`, the Potency result is “inactive”.

Regarding `CC(C)COC(=O)c1ccc(N)cc1`, the Potency entry was “inactive”.

For the compound `CC(=O)c1ccccc1[N+](=O)[O-]`, the Potency entry was “inactive”.

Source of the values: PubChem BioAssay (Tox21).
